Experimental data as given in the supplement of paper PMC6555819.

How the values were obtained:
Assay in all cases: PBM binding z-score (relative to random genomic background probes); higher = stronger binding; sequences stand for … in GC…GCGATTGACAGCGTAGAATGAAGG
[1] = tested on: PPARg:RXRa DBDmut IVT, anti-RXR (DBD mutation: RXRa K156A/R161A, NR concentration 270 nM, RXRa partner concentration 90 nM)
Procedure, shortened: (§1)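 For binding z-scores, the reference was random background probes on custom Agilent 4×180K protein-binding microarrays. These arrays were incubated 1 h with ligand-free nuclear receptor dimers in PBS pH 7.4, 2% milk, 0.02% Triton X-100, 1 mM DTT, 0.2 mg/mL BSA and 0.4 mg/ml salmon testes DNA. Fluorescence was scanned after antibody detection of each partner (one per run) and regression-normalized.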

[2] = tested on: PPARg:RXRa IVT, anti-PPARg (NR concentration 270 nM, RXRa partner concentration 90 nM)
Procedure, shortened: as §1

[3] = tested on: PPARg DBDmut:RXRa IVT, anti-PPARg (DBD mutation: PPARg1 K132A/R137A, NR concentration 270 nM, RXRa partner concentration 90 nM)
Procedure, shortened: as §1

[4] = tested on: PPARg DBDmut IVT, anti-PPARg (DBD mutation: PPARg1 K132A/R137A, NR concentration 270 nM)
Procedure, shortened: as §1

[5] = tested on: PPARg homodimer (NR concentration 180 nM)
Procedure, shortened: as §1

[6] = tested on: PXR:RXRa (NR concentration 270 nM, RXRa partner concentration 90 nM)
Procedure, shortened: as §1

[7] = tested on: PXR homodimer (NR concentration 270 nM)
Procedure, shortened: as §1

[8] = tested on: RARa:RXR (NR concentration 270 nM, RXRa partner concentration 90 nM)
Procedure, shortened: as §1

[9] = tested on: RARa homodimer (NR concentration 270 nM)
Procedure, shortened: as §1

[10] = tested on: RARb:RXRa (NR concentration 270 nM, RXRa partner concentration 90 nM)
Procedure, shortened: as §1

Sequence | PBM binding z-score [1] | PBM binding z-score [2] | PBM binding z-score [3] | PBM binding z-score [4] | PBM binding z-score [5] | PBM binding z-score [6] | PBM binding z-score [7] | PBM binding z-score [8] | PBM binding z-score [9] | PBM binding z-score [10]
GCTTGTAGATCAAGGTTAAGAAAGACTAAGCTAA | 0.698 | 1.3 | -0.233 | 0.273 | 0.452 | 0.314 | -0.212 | 0.726 | -0.0899 | 0.759
CCTAGCAGGGCAGGGTCACTCAAGCATTTCGCTT | 0.873 | 1.78 | -1.54 | -0.906 | 1.69 | 2.92 | -0.402 | 3.98 | -0.114 | 3
ACTCGGAGGACAAAGGTCAGCGCTACGCCAGTGA | 0.977 | 3.82 | 0.281 | -0.509 | 4.7 | 3.99 | 0.485 | 5.21 | 1.94 | 4.73
AGAACGAGGGCAATGAGTTGATAGCCCGGGTGGC | 3.22 | 2.62 | 0.0916 | -0.0623 | 0.48 | 1.43 | 5.33 | 0.0801 | -0.603 | 2.13
ATCTCTAGGTAAGACTCAGTTCAGTCAAGAACGC | 1.92 | 1.14 | 0.571 | 0.277 | 1.18 | 1.32 | 1.41 | 0.474 | 1.34 | 0.511
ATATGTATGTTAAGGGTCATTCAGGTTGGTTCGC | 3.13 | 4.91 | 2.02 | 1.65 | 2.83 | 4.73 | 2.03 | 4.22 | 1.18 | 3.31
CCTTACGGGTCAAGGATATAGCACGGGTGGTACG | 1.81 | 3.02 | 0.42 | -0.469 | 1.43 | 2.54 | 0.0549 | 3.44 | 0.583 | 3.88
TCTAGTTGGTCACGGAGGTCACACTCGACGGGTA | 2.74 | 4.57 | 1.32 | 0.684 | 2.95 | 4.31 | 1.37 | 4.2 | 1.39 | 3.91
CGTCCAAGCTCAAGGTCAGTGAAAGAGACTCGAA | -0.0335 | 0.547 | -0.701 | -0.496 | 1.59 | 1.51 | 0.437 | 1.86 | 0.0805 | 3.43
TAATATAGGTAAAGGTGAAAGTCGAACGATATGA | 6.04 | 6.44 | 2.33 | 2.3 | 2.1 | 1.02 | 0.701 | 1.8 | 1.92 | 2.03
GCTAGTTGTTCAGTAAAAGGTCACACACCGGTCG | 0.391 | 1.95 | 0.53 | 0.109 | 3.86 | 4.88 | 1.13 | 5.29 | 2.41 | 3.91
TCTTGTAGATCAATAGAGGTTCAGAAAGTGCGCT | 1.62 | 0.382 | 0.0591 | 1.1 | -0.371 | 1.06 | 0.746 | 0.485 | 0.189 | 0.0734
ATCTCTAGGTAAAGTTCAGTGAGAGATCGATAGA | 2.11 | 2.62 | 1.04 | 0.672 | 1.57 | 1.77 | 1.52 | 1.01 | 0.975 | 2.58
TCTCGGAGGACACGAATGGTCAGAGCTCGACATC | 1.33 | -0.256 | -0.6 | -0.622 | -0.755 | -0.324 | -0.617 | -0.159 | -0.635 | 1.5
CCGACTGGGGCTTAAGGTTACCATAAGCCAGCCC | 0.244 | 0.428 | -1.39 | -1.88 | 0.217 | 0.141 | -0.395 | 1.08 | -0.504 | 0.868
TCTATTAGTTGATTAGGGCACCCGAAACAGCGGA | 2.25 | 1.68 | 0.695 | 1.2 | 1.1 | 0.419 | 0.671 | 0.573 | 1.64 | 0.873
GCTAGCAGGCCATTTGGGTCGCTCAATGACGGGC | 0.479 | 0.26 | -1.18 | -1.25 | -1.01 | -0.81 | -0.85 | -0.542 | -1.69 | -0.0207
ACAGACAGGTGATGAAGGTAACTCTGGCTATCAT | 0.0322 | 0.477 | 0.353 | 0.0262 | 0.0574 | -0.19 | -0.412 | 0.0777 | -0.252 | 0.114
CAAACTAGGTCATCGGAAGGTCAAAGTCCGCATG | 7.98 | 8.45 | 2.01 | 2.98 | 5.96 | 5.37 | 1.97 | 6.84 | 1.67 | 4.97
CCGACTGGTGCAAAGGTTACCATACTCAGTACGA | 0.299 | 2.67 | 0.0281 | -0.547 | 1.18 | 2.07 | -0.109 | 2.87 | 0.34 | 1.96
AGAATGAGGTTATTAACATCAGGGAATTGCGGTC | 2.7 | 2.3 | 0.432 | 0.815 | 0.441 | 1.18 | 0.616 | 1.36 | 0.203 | 1.2
CCTTACGGGTCACTCCAGGATATAGCATCGGAGT | 2.53 | 2.97 | 0.582 | -0.0388 | 1.51 | 3.13 | 0.912 | 2.84 | 0.759 | 3.4
CCAGACAGGTGAAGGGTAACTCAGTCTGGTACGC | 0.998 | 1.9 | -0.966 | -0.622 | 0.674 | -0.0608 | -0.0922 | 0.0219 | -0.195 | 1.04
